Experimental data reported in PMC5540273 (PLoS ONE, 2017).
Read-outs that look alike come from different tables or passages of the source.

Legend:
Conditions in all cases: n = 1
AAK1 = test system: AAK1
ABL1-nonphosphorylated = test system: ABL1-nonphosphorylated
ABL1-phosphorylated = test system: ABL1-phosphorylated
ABL2 = test system: ABL2
ACVR1B = test system: ACVR1B
ACVR1 = test system: ACVR1
ACVR2A = test system: ACVR2A
[1] = concentration: 1 μM, replicates: in singlicate
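Further: KINOMEscan kinase panel screen.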

Compound: O=c1cc(N2CCOCC2)nc2n(Cc3cccc(Cl)c3Cl)ccn12 [GSK2286295]
- %Inh (AAK1; [1]): 6%
- %Inh (ABL1-nonphosphorylated; [1]): 0%
- %Inh (ABL1-phosphorylated; [1]): 0%
- %Inh (ABL2; [1]): 3%
- %Inh (ACVR1B; [1]): 0%
- %Inh (ACVR1; [1]): 0%
- %Inh (ACVR2A; [1]): 0%

Compound: COc1cc(Nc2nccc(N3CCC(NC(=O)Nc4cc(C)ccc4C)C3)n2)cc(OC)c1OC (centres unmarked) [GSK1379762]
- %Inh (AAK1; [1]): 46%
- %Inh (ABL1-nonphosphorylated; [1]): 0%
- %Inh (ABL1-phosphorylated; [1]): 0%
- %Inh (ABL2; [1]): 22%
- %Inh (ACVR1B; [1]): 0%
- %Inh (ACVR1; [1]): 12%
- %Inh (ACVR2A; [1]): 0%

Compound: O=S(=O)(c1ccc(-c2ccnc3[nH]ccc23)cc1)N1CCCC1 [GSK846226]
- %Inh (AAK1; [1]): 60%
- %Inh (ABL1-nonphosphorylated; [1]): 0%
- %Inh (ABL1-phosphorylated; [1]): 0%
- %Inh (ABL2; [1]): 0%
- %Inh (ACVR1B; [1]): 0%
- %Inh (ACVR1; [1]): 24%
- %Inh (ACVR2A; [1]): 0%

Compound: Cn1ccc2ncnc(Oc3ccc(NC(=O)Nc4ccccc4)cc3)c21
- %Inh (AAK1; [1]): 0%
- %Inh (ABL1-nonphosphorylated; [1]): 26%
- %Inh (ABL1-phosphorylated; [1]): 0%
- %Inh (ABL2; [1]): 0%
- %Inh (ACVR1B; [1]): 0%
- %Inh (ACVR1; [1]): 0%
- %Inh (ACVR2A; [1]): 0%

Compound: Cc1ccc(NC(=O)Nc2cccc(C(F)(F)F)c2)cc1 [GSK955403]
- %Inh (AAK1; 1 µM): 26%
- %Inh (ABL1-nonphosphorylated; 1 µM): 49%
- %Inh (ABL1-phosphorylated; 1 µM): 23%
- %Inh (ABL2; 1 µM): 3%
- %Inh (ACVR1B; 1 µM): 85%
- %Inh (ACVR1; 1 µM): 10%
- %Inh (ACVR2A; 1 µM): 2%

Compound: COc1ccc2nc(-c3cccc(C)n3)nc(Nc3ccncc3)c2c1 [GSK204919]
- %Inh (AAK1; [1]): 0%
- %Inh (ABL1-nonphosphorylated; [1]): 0%
- %Inh (ABL1-phosphorylated; [1]): 0%
- %Inh (ABL2; [1]): 12%
- %Inh (ACVR1; [1]): 0%
- %Inh (ACVR2A; [1]): 0%

Compound: Fc1cc(Cl)ccc1Nc1ccnc2cc(I)ccc12 [GW551191]
- %Inh (AAK1; [1]): 11%
- %Inh (ABL1-nonphosphorylated; [1]): 22%
- %Inh (ABL1-phosphorylated; [1]): 26%
- %Inh (ABL2; [1]): 29%
- %Inh (ACVR1B; [1]): 0%
- %Inh (ACVR1; [1]): 54%
- %Inh (ACVR2A; [1]): 0%

Compound: CC(C)(C)c1ccc(C(=O)Nc2cn3cc(-c4cccnc4)ccc3n2)cc1
- %Inh (AAK1; [1]): 25%
- %Inh (ABL1-nonphosphorylated; [1]): 50%
- %Inh (ABL1-phosphorylated; [1]): 37%
- %Inh (ABL2; [1]): 20%
- %Inh (ACVR1B; [1]): 13%
- %Inh (ACVR1; [1]): 21%
- %Inh (ACVR2A; [1]): 0%

Compound: Cl.O=C(Nc1cccc(-c2nn3ncccc3c2-c2ccnc(Nc3cccnc3)n2)c1)c1c(F)cccc1F [GSK312879]
- %Inh (AAK1; [1]): 0%
- %Inh (ABL1-nonphosphorylated; [1]): 0%
- %Inh (ABL1-phosphorylated; [1]): 0%
- %Inh (ABL2; [1]): 21%
- %Inh (ACVR1B; [1]): 0%
- %Inh (ACVR1; [1]): 0%
- %Inh (ACVR2A; [1]): 0%

Compound: Cc1ccc(NC(=O)Nc2cccc(Cl)c2)cc1-c1ccc(C(=O)Nc2ccncc2)cc1 [GSK1398468]
- %Inh (AAK1; [1]): 37%
- %Inh (ABL1-nonphosphorylated; [1]): 0%
- %Inh (ABL1-phosphorylated; [1]): 1%
- %Inh (ABL2; [1]): 17%
- %Inh (ACVR1B; [1]): 0%
- %Inh (ACVR1; [1]): 0%
- %Inh (ACVR2A; [1]): 0%

Compound: O=C(Nc1n[nH]c2nc(-c3nccs3)c(Br)cc12)C1CCCC1 [SB-742609]
- %Inh (AAK1; [1]): 15%
- %Inh (ABL1-nonphosphorylated; [1]): 7%
- %Inh (ABL1-phosphorylated; [1]): 1%
- %Inh (ABL2; [1]): 25%
- %Inh (ACVR1B; [1]): 0%
- %Inh (ACVR1; [1]): 7%
- %Inh (ACVR2A; [1]): 0%

Compound: Cc1cc(NCC(c2ccccc2)c2ccccc2)nc(NCc2ccc(C(F)(F)F)cc2)n1 [GW497681]
- %Inh (AAK1; [1]): 0%
- %Inh (ABL1-nonphosphorylated; [1]): 0%
- %Inh (ABL1-phosphorylated; [1]): 0%
- %Inh (ABL2; [1]): 0%
- %Inh (ACVR1B; [1]): 0%
- %Inh (ACVR1; [1]): 0%
- %Inh (ACVR2A; [1]): 0%

Compound: CN1C(=O)C(Nc2ccc(Cl)c(C(=O)O)c2)=C(c2ccc(Cl)cc2)C1=O [SB-404290]
- %Inh (AAK1; [1]): 100%
- %Inh (ABL1-nonphosphorylated; [1]): 21%
- %Inh (ABL1-phosphorylated; [1]): 0%
- %Inh (ABL2; [1]): 19%
- %Inh (ACVR1B; [1]): 4%
- %Inh (ACVR1; [1]): 12%
- %Inh (ACVR2A; [1]): 0%

Compound: Nc1nc(-c2nccs2)c(-c2ccnc3ccccc23)s1 [GW693542]
- %Inh (AAK1; [1]): 8%
- %Inh (ABL1-nonphosphorylated; [1]): 0%
- %Inh (ABL1-phosphorylated; [1]): 6%
- %Inh (ABL2; [1]): 15%
- %Inh (ACVR1B; [1]): 14%
- %Inh (ACVR1; [1]): 10%
- %Inh (ACVR2A; [1]): 0%

Compound: COc1ccc(C2=C(Nc3cccc(C(=O)O)c3)C(=O)NC2=O)cc1 [SB-390765]
- %Inh (AAK1; [1]): 4%
- %Inh (ABL1-nonphosphorylated; [1]): 35%
- %Inh (ABL1-phosphorylated; [1]): 0%
- %Inh (ABL2; [1]): 1%
- %Inh (ACVR1B; [1]): 7%
- %Inh (ACVR1; [1]): 100%
- %Inh (ACVR2A; [1]): 0%

Compound: Cn1ccc2ncnc(Oc3ccc(Nc4nc5ccccc5[nH]4)cc3)c21
- %Inh (AAK1; [1]): 21%
- %Inh (ABL1-nonphosphorylated; [1]): 45%
- %Inh (ABL1-phosphorylated; [1]): 2%
- %Inh (ABL2; [1]): 4%
- %Inh (ACVR1B; [1]): 0%
- %Inh (ACVR1; [1]): 0%
- %Inh (ACVR2A; [1]): 10%

Compound: Cn1ccc2ncnc(Oc3cccc(C(=O)Nc4ccccc4)c3)c21
- %Inh (AAK1; [1]): 22%
- %Inh (ABL1-nonphosphorylated; [1]): 0%
- %Inh (ABL1-phosphorylated; [1]): 0%
- %Inh (ABL2; [1]): 0%
- %Inh (ACVR1B; [1]): 1%
- %Inh (ACVR1; [1]): 100%
- %Inh (ACVR2A; [1]): 0%

Compound: Cc1ccc(C(=O)Nc2ccc(Nc3ccnc4cc(-c5ccccn5)ccc34)cc2O)cc1.Cl [GW440146]
- %Inh (AAK1; [1]): 4%
- %Inh (ABL1-nonphosphorylated; [1]): 68%
- %Inh (ABL1-phosphorylated; [1]): 31%
- %Inh (ABL2; [1]): 18%
- %Inh (ACVR1B; [1]): 0%
- %Inh (ACVR1; [1]): 0%
- %Inh (ACVR2A; [1]): 0%
